Data published in ChEMBL document CHEMBL1961873, “Compounds: GSK PKIS; Assays: Nanosyn kinase panel” (2012).

Tests used:
[1] = target: Protein kinase C gamma type (Homo sapiens) (UniProt P05129); details: at 1 µM;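 note: each value is an averaged percent inhibition of the enzyme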
[2] = target: T1, Protein kinase C iota type (Homo sapiens) (UniProt P41743); details: at 0.1 µM
T1 sequence (whole entry): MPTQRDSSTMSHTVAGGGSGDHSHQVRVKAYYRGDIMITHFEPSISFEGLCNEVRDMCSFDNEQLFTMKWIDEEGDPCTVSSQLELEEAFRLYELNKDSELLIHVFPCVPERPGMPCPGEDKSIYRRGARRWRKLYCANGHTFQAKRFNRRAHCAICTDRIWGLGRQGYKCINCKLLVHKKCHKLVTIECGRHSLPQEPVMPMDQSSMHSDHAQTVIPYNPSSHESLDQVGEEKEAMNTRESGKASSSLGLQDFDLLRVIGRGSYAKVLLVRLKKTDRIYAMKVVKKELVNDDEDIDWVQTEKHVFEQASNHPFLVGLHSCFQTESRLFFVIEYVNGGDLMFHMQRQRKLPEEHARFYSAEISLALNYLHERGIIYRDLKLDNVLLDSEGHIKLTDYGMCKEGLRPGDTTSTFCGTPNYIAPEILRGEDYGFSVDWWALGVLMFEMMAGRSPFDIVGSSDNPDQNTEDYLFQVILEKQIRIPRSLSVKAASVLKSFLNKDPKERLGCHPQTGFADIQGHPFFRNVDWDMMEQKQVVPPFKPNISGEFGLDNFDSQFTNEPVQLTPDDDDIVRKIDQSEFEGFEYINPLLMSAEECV

[3] = target: T1, Protein kinase C iota type (Homo sapiens); details: at 1 µM
[4] = target: Protein kinase C theta type (Homo sapiens) (UniProt Q04759); details: at 0.1 µM
[5] = target: Protein kinase C theta type (Homo sapiens) (UniProt Q04759); details: at 1 µM
[6] = target: Protein kinase C beta type (Homo sapiens) (UniProt P05771); details: at 0.1 µM
[7] = target: Protein kinase C beta type (Homo sapiens) (UniProt P05771); details: at 1 µM
[8] = target: T2, Serine/threonine-protein kinase D1 (Homo sapiens) (UniProt Q15139); details: at 0.1 µM
T2 sequence (whole entry): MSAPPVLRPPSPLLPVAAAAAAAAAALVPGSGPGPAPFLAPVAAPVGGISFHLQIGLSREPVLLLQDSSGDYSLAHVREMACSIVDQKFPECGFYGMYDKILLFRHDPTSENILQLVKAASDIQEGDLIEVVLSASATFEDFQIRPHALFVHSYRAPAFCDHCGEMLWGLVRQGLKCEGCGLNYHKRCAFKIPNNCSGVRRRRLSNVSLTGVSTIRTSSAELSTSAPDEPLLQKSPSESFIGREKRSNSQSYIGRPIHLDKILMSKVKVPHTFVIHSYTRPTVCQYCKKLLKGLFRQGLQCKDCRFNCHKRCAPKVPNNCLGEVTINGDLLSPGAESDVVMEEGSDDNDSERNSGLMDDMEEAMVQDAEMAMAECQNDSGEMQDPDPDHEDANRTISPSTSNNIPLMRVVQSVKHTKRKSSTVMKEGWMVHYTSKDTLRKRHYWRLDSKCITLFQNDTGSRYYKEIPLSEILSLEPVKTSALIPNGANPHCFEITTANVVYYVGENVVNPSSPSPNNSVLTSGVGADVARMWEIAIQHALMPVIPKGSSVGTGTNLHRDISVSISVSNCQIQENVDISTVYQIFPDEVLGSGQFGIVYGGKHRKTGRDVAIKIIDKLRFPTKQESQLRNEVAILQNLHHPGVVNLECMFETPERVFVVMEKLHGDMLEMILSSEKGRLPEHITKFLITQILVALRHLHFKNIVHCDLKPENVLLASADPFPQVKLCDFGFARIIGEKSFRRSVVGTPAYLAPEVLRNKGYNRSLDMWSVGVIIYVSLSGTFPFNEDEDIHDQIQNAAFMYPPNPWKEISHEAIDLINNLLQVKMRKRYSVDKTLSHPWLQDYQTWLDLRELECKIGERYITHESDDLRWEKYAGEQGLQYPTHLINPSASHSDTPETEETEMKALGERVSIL

[9] = target: T2, Serine/threonine-protein kinase D1 (Homo sapiens); details: at 1 µM
[10] = target: T3, Serine/threonine-protein kinase D2 (Homo sapiens) (UniProt Q9BZL6); details: at 0.1 µM
T3 sequence (whole entry): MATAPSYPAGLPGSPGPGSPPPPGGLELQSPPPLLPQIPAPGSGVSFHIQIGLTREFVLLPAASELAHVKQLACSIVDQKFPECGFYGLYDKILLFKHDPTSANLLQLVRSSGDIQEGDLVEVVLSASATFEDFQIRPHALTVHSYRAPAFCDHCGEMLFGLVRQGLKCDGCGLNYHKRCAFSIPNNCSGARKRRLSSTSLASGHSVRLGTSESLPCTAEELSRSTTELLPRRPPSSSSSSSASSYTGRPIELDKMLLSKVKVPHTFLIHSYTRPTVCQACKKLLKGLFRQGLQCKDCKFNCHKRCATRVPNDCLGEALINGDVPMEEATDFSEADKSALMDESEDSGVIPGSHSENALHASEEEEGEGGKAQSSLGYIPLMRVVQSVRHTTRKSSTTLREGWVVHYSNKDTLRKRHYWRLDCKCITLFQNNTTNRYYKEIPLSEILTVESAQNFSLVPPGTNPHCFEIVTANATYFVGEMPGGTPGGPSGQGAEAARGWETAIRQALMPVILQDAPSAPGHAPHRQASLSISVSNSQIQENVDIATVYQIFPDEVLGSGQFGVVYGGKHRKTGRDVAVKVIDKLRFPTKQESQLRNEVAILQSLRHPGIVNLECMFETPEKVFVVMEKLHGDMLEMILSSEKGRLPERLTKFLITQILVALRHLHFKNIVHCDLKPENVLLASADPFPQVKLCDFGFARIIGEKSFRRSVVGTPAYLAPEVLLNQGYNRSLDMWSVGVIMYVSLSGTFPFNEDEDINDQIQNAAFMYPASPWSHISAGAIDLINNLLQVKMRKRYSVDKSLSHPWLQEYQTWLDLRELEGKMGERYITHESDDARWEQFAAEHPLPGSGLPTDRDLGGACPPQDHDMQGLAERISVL

[11] = target: T3, Serine/threonine-protein kinase D2 (Homo sapiens); details: at 1 µM
[12] = target: T4, Serine/threonine-protein kinase D3 (Homo sapiens) (UniProt O94806); details: at 0.1 µM
T4 sequence (whole entry): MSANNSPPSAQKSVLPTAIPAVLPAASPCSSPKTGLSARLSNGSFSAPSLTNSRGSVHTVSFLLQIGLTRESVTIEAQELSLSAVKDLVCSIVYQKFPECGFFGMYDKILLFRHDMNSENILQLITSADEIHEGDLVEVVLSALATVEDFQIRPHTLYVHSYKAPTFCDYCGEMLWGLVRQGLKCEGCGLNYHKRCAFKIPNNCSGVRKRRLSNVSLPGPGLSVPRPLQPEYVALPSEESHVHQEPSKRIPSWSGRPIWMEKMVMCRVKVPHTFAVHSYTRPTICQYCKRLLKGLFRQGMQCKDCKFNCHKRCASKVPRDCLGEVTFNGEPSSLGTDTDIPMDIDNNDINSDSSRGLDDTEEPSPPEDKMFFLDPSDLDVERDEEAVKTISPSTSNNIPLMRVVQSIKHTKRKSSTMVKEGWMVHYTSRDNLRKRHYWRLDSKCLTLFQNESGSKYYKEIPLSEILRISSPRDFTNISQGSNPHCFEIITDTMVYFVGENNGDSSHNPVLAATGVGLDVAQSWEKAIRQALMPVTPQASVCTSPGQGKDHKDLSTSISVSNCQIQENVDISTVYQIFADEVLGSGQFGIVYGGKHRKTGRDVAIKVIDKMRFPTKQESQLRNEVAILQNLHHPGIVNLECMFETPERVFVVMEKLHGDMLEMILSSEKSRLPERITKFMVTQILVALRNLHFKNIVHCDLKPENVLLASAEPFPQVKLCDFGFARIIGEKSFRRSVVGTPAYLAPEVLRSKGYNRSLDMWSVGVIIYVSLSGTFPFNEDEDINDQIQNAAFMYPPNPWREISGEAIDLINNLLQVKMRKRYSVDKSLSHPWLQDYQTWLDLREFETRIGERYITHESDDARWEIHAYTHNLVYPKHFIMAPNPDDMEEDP

[13] = target: T4, Serine/threonine-protein kinase D3 (Homo sapiens); details: at 1 µM
[14] = target: T5, cGMP-dependent protein kinase 1 (Homo sapiens) (UniProt Q13976); details: at 0.1 µM
T5 sequence (whole entry): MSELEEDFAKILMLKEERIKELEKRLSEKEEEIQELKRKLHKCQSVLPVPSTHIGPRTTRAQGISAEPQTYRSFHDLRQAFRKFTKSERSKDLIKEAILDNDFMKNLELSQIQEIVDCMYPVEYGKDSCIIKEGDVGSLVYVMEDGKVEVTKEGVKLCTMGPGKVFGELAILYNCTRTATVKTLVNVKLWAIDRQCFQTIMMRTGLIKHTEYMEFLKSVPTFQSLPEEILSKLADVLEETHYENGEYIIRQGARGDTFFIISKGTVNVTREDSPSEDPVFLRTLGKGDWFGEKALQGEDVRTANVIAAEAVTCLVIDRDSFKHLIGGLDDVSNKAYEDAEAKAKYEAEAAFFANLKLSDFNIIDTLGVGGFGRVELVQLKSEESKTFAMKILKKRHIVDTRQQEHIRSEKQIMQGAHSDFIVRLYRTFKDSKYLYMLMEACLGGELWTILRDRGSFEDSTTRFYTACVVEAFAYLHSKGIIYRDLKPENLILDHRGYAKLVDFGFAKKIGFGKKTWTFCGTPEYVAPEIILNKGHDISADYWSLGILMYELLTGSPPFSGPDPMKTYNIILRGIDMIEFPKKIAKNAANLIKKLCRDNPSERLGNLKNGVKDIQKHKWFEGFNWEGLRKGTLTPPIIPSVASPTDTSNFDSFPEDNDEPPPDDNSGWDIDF

[15] = target: T5, cGMP-dependent protein kinase 1 (Homo sapiens); details: at 1 µM
[16] = target: T6, cGMP-dependent protein kinase 2 (Homo sapiens) (UniProt Q13237); details: at 0.1 µM
T6 sequence (whole entry): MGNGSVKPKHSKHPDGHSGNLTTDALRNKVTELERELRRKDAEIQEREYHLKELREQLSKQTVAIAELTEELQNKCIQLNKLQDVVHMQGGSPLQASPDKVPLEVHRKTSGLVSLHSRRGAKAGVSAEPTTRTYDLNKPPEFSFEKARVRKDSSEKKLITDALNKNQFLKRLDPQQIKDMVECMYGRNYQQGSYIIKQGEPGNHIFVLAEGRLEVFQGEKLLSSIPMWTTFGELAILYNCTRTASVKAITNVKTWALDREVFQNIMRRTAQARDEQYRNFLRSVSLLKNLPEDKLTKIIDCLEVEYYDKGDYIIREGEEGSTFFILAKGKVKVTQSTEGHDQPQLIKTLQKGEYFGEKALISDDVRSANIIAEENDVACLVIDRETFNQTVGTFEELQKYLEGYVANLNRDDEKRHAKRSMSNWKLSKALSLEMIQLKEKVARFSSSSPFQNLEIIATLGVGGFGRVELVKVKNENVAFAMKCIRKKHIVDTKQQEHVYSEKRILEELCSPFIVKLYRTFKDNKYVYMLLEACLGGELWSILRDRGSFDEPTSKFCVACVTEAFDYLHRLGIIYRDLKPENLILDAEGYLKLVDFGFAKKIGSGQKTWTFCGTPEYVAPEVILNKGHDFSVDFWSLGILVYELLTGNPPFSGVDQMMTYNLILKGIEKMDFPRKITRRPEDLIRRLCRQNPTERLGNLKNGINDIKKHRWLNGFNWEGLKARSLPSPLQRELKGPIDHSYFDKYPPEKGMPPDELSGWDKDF

[17] = target: T6, cGMP-dependent protein kinase 2 (Homo sapiens); details: at 1 µM
[18] = target: T7, cAMP-dependent protein kinase catalytic subunit PRKX (Homo sapiens) (UniProt P51817); details: at 0.1 µM
T7 sequence (whole entry): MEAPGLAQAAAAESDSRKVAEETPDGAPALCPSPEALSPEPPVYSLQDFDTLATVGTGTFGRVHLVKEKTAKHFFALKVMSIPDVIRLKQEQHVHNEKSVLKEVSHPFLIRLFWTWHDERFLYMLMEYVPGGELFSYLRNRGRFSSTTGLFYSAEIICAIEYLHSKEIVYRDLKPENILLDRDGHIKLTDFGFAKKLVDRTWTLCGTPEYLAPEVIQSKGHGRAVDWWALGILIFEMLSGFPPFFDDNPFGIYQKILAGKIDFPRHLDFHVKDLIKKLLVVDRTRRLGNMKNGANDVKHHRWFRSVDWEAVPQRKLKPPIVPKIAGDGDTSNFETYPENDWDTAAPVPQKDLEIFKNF

[19] = target: T7, cAMP-dependent protein kinase catalytic subunit PRKX (Homo sapiens); details: at 1 µM
[20] = target: Rho-associated protein kinase 1 (Homo sapiens) (UniProt Q13464); details: at 0.1 µM;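 note: values are mean percent inhibition of ROCK1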
Rho-associated protein kinase 1 (Homo sapiens), sequence (Q13464 2-1354 limits assumed): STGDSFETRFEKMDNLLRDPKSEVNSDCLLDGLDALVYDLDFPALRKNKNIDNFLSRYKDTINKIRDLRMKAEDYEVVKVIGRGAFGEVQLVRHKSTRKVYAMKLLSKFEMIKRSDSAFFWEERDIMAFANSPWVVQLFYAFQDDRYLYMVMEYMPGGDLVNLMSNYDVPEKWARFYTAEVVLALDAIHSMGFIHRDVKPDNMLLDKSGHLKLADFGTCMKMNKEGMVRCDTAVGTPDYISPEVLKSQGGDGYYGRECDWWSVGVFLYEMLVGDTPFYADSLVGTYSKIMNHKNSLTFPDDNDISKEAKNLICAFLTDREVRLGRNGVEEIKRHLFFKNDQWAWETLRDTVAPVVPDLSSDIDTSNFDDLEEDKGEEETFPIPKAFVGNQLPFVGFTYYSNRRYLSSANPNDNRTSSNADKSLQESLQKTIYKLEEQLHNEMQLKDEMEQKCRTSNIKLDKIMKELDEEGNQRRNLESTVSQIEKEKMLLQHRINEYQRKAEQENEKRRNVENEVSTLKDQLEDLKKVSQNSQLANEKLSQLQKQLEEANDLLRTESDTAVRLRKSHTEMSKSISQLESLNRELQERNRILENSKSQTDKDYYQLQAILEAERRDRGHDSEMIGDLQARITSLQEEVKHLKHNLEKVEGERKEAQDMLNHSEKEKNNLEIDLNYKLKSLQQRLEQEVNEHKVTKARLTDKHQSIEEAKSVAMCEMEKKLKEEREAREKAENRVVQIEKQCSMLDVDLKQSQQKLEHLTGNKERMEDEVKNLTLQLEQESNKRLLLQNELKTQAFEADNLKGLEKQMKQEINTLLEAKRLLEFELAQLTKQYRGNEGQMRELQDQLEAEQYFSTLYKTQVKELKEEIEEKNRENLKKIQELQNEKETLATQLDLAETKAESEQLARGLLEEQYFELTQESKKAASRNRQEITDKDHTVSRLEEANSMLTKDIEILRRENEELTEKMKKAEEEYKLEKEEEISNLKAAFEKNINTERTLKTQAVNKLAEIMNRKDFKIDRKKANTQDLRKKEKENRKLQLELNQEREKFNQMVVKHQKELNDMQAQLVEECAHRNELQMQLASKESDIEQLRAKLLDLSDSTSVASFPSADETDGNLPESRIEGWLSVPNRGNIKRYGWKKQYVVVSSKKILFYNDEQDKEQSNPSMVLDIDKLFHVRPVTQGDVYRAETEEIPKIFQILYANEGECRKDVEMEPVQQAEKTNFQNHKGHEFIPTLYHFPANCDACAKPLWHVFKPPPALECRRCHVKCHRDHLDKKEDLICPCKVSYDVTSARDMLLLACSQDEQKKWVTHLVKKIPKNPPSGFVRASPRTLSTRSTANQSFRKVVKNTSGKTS

Protein kinase C theta type (Homo sapiens), sequence (Q04759 whole entry, looked up): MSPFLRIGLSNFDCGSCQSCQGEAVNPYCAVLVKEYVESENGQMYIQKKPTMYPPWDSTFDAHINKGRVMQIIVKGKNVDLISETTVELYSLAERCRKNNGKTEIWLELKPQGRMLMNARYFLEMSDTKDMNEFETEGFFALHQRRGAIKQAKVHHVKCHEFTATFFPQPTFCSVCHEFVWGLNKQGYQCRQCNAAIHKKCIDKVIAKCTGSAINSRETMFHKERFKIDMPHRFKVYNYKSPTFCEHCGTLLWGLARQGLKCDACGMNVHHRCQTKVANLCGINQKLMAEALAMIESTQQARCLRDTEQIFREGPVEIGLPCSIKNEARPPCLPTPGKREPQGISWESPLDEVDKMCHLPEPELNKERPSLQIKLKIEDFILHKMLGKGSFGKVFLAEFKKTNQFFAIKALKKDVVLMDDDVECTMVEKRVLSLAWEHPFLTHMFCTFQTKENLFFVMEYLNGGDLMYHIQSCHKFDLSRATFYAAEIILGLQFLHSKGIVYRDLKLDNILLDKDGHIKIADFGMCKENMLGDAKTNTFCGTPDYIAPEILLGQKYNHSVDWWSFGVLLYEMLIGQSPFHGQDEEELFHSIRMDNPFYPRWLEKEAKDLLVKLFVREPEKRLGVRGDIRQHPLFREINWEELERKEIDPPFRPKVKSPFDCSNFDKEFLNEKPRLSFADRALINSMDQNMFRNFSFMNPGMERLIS
Protein kinase C beta type (Homo sapiens), sequence (P05771 2-671 limits assumed): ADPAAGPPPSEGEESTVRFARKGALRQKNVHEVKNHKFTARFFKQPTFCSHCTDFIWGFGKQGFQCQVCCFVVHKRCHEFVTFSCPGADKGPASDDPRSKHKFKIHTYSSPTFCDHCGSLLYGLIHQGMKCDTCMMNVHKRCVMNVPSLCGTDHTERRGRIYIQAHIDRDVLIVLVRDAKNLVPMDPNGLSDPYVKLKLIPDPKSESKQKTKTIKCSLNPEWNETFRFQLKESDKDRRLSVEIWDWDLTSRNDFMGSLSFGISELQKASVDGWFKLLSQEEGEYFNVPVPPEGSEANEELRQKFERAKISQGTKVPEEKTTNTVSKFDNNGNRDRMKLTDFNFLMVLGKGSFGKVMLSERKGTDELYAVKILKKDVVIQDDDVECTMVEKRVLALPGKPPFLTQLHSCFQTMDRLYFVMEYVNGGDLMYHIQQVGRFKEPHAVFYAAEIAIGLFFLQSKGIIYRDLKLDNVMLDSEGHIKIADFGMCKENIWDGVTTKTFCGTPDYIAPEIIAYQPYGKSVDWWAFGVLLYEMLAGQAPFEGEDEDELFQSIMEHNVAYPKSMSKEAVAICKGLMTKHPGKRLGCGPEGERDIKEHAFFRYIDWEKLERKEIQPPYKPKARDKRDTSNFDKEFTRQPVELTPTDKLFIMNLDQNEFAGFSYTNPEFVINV

| Structure (SMILES) | inhibition [1] [%] | inhibition [2] [%] | inhibition [3] [%] | inhibition [4] [%] | inhibition [5] [%] | inhibition [6] [%] | inhibition [7] [%] | inhibition [8] [%] | inhibition [9] [%] | inhibition [10] [%] | inhibition [11] [%] | inhibition [12] [%] | inhibition [13] [%] | inhibition [14] [%] | inhibition [15] [%] | inhibition [16] [%] | inhibition [17] [%] | inhibition [18] [%] | inhibition [19] [%] | inhibition [20] [%] |
| --- | --- | --- | --- | --- | --- | --- | --- | --- | --- | --- | --- | --- | --- | --- | --- | --- | --- | --- | --- | --- |
| NS(=O)(=O)c1cccc(-c2cc3ccncc3cc2OCc2ccccc2)c1 | 4.07 | 2.51 | 3.39 | 2.29 | 1.87 | 2.02 | 2.23 | 4.25 | 7.09 | 5.29 | 5.47 | 6.19 | 6.3 | 3.6 | 4.53 | 2.72 | 5.57 | 1.93 | 0.54 | 0.94 |
| c1ccc(Nc2ncc(-c3ccccc3)o2)cc1 | 4.48 | 1.64 | 0.9 | 1.93 | 2.27 | 1.46 | 2.63 | 4.37 | 7.71 | 4.47 | 8.41 | 4.57 | 8.93 | 5.37 | 6.06 | 3.62 | 5.4 | 2.38 | 3.33 | 1.88 |
| CN(C)CCCn1c(-c2nonc2N)nc2cnccc21 | 4.25 | 2.62 | 3.77 | 2.2 | 1.32 | 2.32 | 4.48 | 3.41 | 7.59 | 4.15 | 5.95 | 4.93 | 7.35 | 3.68 | 4.99 | 2.51 | 5.66 | 1.48 | 3.97 | 5.96 |
